# Screening data as filed in PubChem.
# LANA-H2A inh – blockers of LANA interaction with H2A/H2B – biochemical, FP readout, HTS, primary screen; inhibition, % (concentration not given with the values); actives 0.6% (n = 320,000); cell-free LANA-H2A/H2B peptide, fluorescence polarization; Protein LANA1 (Human herpesvirus 8 type P (isolate GK18)), Q9QR71; in the data active = inhibition mostly above about 10%, no sharp cut-off; inactive = mostly below about 6.7%
# Target sequence (Q9QR71 whole entry, looked up): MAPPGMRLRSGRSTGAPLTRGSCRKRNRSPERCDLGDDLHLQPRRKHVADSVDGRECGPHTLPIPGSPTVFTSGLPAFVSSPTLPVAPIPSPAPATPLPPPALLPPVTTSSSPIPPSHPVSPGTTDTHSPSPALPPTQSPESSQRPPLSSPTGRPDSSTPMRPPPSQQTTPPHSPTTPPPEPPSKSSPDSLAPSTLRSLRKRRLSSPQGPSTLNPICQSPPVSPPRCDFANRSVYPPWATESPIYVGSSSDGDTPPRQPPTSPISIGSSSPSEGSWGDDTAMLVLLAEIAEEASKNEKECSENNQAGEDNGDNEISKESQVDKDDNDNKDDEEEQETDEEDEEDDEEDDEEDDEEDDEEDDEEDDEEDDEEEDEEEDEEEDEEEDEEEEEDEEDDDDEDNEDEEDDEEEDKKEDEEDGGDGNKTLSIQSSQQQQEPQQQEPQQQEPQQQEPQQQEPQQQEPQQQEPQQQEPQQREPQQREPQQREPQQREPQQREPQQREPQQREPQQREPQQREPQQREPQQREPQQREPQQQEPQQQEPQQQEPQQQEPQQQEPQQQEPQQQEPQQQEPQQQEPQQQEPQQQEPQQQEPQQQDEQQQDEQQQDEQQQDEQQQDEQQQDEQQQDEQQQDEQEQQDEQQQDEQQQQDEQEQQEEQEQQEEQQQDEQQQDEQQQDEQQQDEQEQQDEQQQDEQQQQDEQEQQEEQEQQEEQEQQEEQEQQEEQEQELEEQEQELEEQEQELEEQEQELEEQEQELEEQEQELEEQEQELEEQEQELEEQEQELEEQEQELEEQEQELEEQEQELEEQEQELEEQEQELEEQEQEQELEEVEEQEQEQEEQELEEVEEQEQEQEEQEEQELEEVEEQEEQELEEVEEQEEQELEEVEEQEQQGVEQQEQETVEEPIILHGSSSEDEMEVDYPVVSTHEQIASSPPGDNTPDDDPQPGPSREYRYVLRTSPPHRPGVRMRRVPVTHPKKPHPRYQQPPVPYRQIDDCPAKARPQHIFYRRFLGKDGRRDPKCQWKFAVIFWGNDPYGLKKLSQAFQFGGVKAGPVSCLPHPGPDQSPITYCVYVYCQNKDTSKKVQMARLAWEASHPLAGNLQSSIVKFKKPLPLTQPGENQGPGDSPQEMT
# C-LANA FP – inhibitors of KSHV C-LANA binding to DNA, primary screen, biochemical, fluorescence polarization, FAM-LBS DNA, MBP-C-LANA, single point | inhibition, % at 9 µM | actives 0.078% (n = 340,000) | AID 504423, 2011;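 active = highest replicate inhibition at or above 60% at 9 µM, even if other replicates fall short; inactive = all replicates below 60% inhibition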;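 note: 0% = neutral control wells and 100% = 4 µM acridine orange control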
# Cardiac RTF inh – cardiac RTF calcium sensitivity inhibitors, primary screen, biochemical, IANBD-TnC fluorescence, EC70 calcium. IANBD-labeled cardiac RTF, Ca2+ fluorescence. inhibition, % at 7.15 µM. Troponin I, cardiac muscle (Homo sapiens) + Troponin T, cardiac muscle (Homo sapiens) + …. actives 0.12% (n = 340,000). AID 493244, 2011;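 active = inhibition above the mean inhibition of all tested compounds plus 3 SD, cut at about 17% in these data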;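 note: assay run at fixed EC70 calcium of 1.6 mM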
# RTF Ca sens act – cardiac RTF calcium sensitivity activators, primary screen, biochemical, IANBD-TnC fluorescence, EC20 calcium | actives 0.24% (n = 340,000) | IANBD-labeled TnC RTF fluorescence at EC20 calcium; 0% EC20 calcium, 100% full calcium | activation, % at 7.2 µM;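 active = activation above the mean over all tested compounds plus 3 SD, cut at about 30% in these data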;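 note: rise in fluorescence read as greater calcium sensitivity of cardiac thin filaments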
# Keap1-Nrf2 PPI – Keap1-Nrf2 protein-protein interaction inhibitors, primary screen, biochemical, fluorescence polarization, single point. inhibition, % at 9.4 µM. Keap1 Kelch-Nrf2 peptide fluorescence polarization, 1536-well. actives 0.15% (n = 340,000). Kelch-like ECH-associated protein 1 (Homo sapiens), Q14145; in the data active = inhibition above about 12%;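 note: human Keap1 Kelch domain with fluorescein labeled Nrf2 9mer peptide probe; 0% = neutral control wells and 100% = peptide positive control; higher means more block of Keap1 binding to Nrf2 peptide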
# RTF Ca inh conf – cardiac RTF calcium sensitivity inhibitors, confirmation, biochemical, fluorescence readout. inhibition, % at 7.15 µM. actives 8% (n = 360). reconstituted cardiac thin filaments. shares compounds with Cardiac RTF inh; in the data active = inhibition above about 18%
# DNA intercal 2 – DNA intercalator detection, dose response, counter-screen for C-LANA DNA-binding inhibitor project, biochemical, dry powder; AC50, µM (top dose mostly 35 µM), inactives show at the top dose activity change, negative = inhibition; Acridine orange-DNA displacement, fluorescence polarization; 20 tested, under 10 active; shares compounds with C-LANA FP; AID 588364, 2011;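 active = signal drop with an AC50 no more than ten times the top valid dose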
# Keap1 Kelch bind – Keap1 Kelch domain binders by thermal stabilisation, dose response, biophysical, thermal shift, RT-PCR instrument, cherry-pick; shares compounds with Keap1-Nrf2 PPI; delta Tm; stronger effect = higher value; max delta Tm, degrees C; actives 8% (n = 400); AID 651823, 2012; in the data active = max delta Tm above about 0.48 degrees C
# Sypro dye melt – Sypro Orange dye melt without protein, dose response, artefact control for Keap1-Nrf2 interaction inhibitor project, biochemical, thermal shift counterscreen, cherry-pick; shares compounds with Keap1-Nrf2 PPI; Sypro Orange dye-only thermal melt, no protein, delta Tm; top dose 26 µM; delta Tm, degrees C (no concentration beside the values); 140 tested, under 10 active; AID 651858, 2012;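 active = at highest dose tested, delta Tm positive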
# Active calls of the source: *; i = inactive; / = no result given; + = active, no number. The list is not random: actives were taken first. Their share in the collection is about 0.98%.
SMILES,LANA-H2A inh,C-LANA FP,Cardiac RTF inh,RTF Ca sens act,Keap1-Nrf2 PPI,RTF Ca inh conf,others
Cc1cc(C)n2nc(CCCCc3nc4nc(C)cc(C)n4n3)nc2n1,2,/,/,/,/,/,
Nc1c(C(=O)NC2CC2)sc2nc3c(c(-c4ccco4)c12)CC/C3=C/c1ccco1,2,6,31*,-17,-7,98*,
Cc1c(CCOC(=O)C23CC4CC(CC(C)(C4)C2)C3)sc[n+]1CC(=O)c1ccccc1,5,0,19*,3,-5,-6,
Cc1ccc(N(C)S(=O)(=O)c2ccc(-c3ccc(=O)[nH]n3)s2)cc1C,3,1,-6,-2,-1,/,
N#CC1(C#N)C(c2ccccc2)OC23CCCCCC2C1(C#N)C(=N)O3 (stereo not given),-2,4,-20,-1,0,/,
CCOC(=O)c1c(-c2ccccc2)csc1NC(=O)/C(C#N)=C/c1ccc(OC)c(OC)c1,2,-2,9,-8,1,/,
Cc1noc(C)c1S(=O)(=O)N1CCN(c2ccc([N+](=O)[O-])cc2)CC1,15*,6,6,-2,4,/,
CSc1nsc(SCC(=O)Nc2ccc(C(C)=O)cc2)n1,-2,0,-7,3,-5,/,
COc1cc2c(cc1NC(=O)COC(=O)[C@@H](NC(=O)c1ccccc1F)C(C)C)oc1ccccc12,-6,0,3,2,-4,/,
CC1=C(C(=O)Nc2ccccn2)C(c2cn(C)nc2C)C2=C(CCCC2=O)N1 (stereo not given),-1,0,-7,5,2,/,
CC1CCN(C(=O)CN2c3cccc4cccc(c34)S2(=O)=O)CC1,1,0,0,1,-4,/,
COc1ccc(CNC(=O)C2CCCN(c3nn4c(=O)cc(C)nc4s3)C2)cc1 (stereo not given),6,0,6,2,-3,/,
O=C(O)c1cc(N2N=C(C(F)(F)F)/C(=C/C=C/c3ccco3)C2=O)ccc1Cl,/,113*,111*,-62,21*,57*,DNA intercal 2=20%;Keap1 Kelch bind=0.68*
COc1ccccc1C(=O)NCCC(=O)N(C)CC(=O)Nc1ccccc1Br,1,0,-1,2,3,/,
NS(=O)(=O)c1cc(C(=O)O)cc(N2CCCC2)c1Oc1ccccc1,-3,-1,19*,0,-1,-3,
CCOCCc1nnc(NC(=O)CCC2CCCCC2)s1,-2,-6,-6,3,-3,/,
O=c1cc2oc3cc(O)c(O)cc3c(-c3ccccc3[N+](=O)[O-])c-2cc1O,-1,26,29*,-38,2,56*,
COc1ccc([C@@]23Oc4cc(OC)cc(OC)c4[C@]2(O)[C@H](O)[C@H](C(=O)N(C)C)[C@H]3c2ccccc2)cc1,/,/,-4,2,2,/,
CCn1nc([N+](=O)[O-])c(C(C#N)c2nc3cc(C(F)(F)F)ccc3s2)c(Cl)c1=O (stereo not given),1,3,19*,-11,-1,2,
Cc1ccc(OC(=O)c2oc3ccc(F)cc3c2C)c(C)c1,1,-2,2,2,-2,/,
Clc1ccc(-c2nnc3sc(-c4ccc(Br)o4)nn23)cc1,46*,107*,-16,2,4,/,DNA intercal 2=11%
CC[C@H](C)[C@H](NC(=O)OCc1ccccc1)C(=O)OCC(=O)N1CCN(c2ccc(F)cc2)CC1,/,13,-11,3,26*,/,Keap1 Kelch bind=-0.12;Sypro dye melt=-26
Nc1c(/C=C2\C=CC(=O)C(O)=C2)c(=O)nc2sc(CC(=O)N3CCCCC3)nn12,/,/,/,/,/,/,DNA intercal 2=8%
O=C1/C(=C/C=C/c2ccco2)SC(=S)N1NS(=O)(=O)c1ccccc1,3,110*,71*,-40,28*,3,Keap1 Kelch bind=1.3*
CC(C(=O)O)N1C(=O)/C(=C/C=C/c2ccco2)SC1=S (stereo not given),4,104*,87*,-51,13*,40*,Keap1 Kelch bind=0.77*;Sypro dye melt=-29
SMILES,LANA-H2A inh,C-LANA FP,Cardiac RTF inh,RTF Ca sens act,Keap1-Nrf2 PPI,RTF Ca inh conf,others
Cn1[nH]cc(C=NC(N)=O)c1=O,/,1,-11,12,3,/,
Cc1ccc(CNCCCSc2nc(C)cc(C)n2)cc1,5,3,-3,-2,-2,/,
COc1ccc(-c2cc(C(F)(F)F)c3c(N)c(C(=O)NCCSC)sc3n2)cc1,6,53,-77,63*,29*,/,DNA intercal 2=-27%;Keap1 Kelch bind=-0.1;Sypro dye melt=-27
CC(C)(C)OC(=O)N1CCCC(C(=O)Nc2cccc(C(=O)N3CCCCC3)c2)C1 (stereo not given),/,-2,-21,-1,-2,/,
CN(C)S(=O)(=O)c1cc(C(=O)NC2CCSc3ccccc32)ccc1Cl (stereo not given),/,/,/,/,/,/,DNA intercal 2=-1%
Cc1ccc2c(c1)C1(C)C(C(C)(C)N2C=O)C1(Cl)Cl (stereo not given),0,2,1,-4,4,/,
O=C1CCCC(O)=C1N=Nc1ccc(C(=O)O)cc1,1,71*,12,-14,5,/,DNA intercal 2=4%
COC(=O)[C@H]1[C@H]2C[C@@H]3c4[nH]c5cc(OC)ccc5c4CCN3C[C@H]2C[C@@H](OC(=O)c2cc(OC)c(OC)c(OC)c2)[C@@H]1OC,0,1,-2,14,-11,/,
Nc1ccc2c(S(=O)(=O)O)cccc2c1S(=O)(=O)O,/,2,-4,0,-2,/,
CCN1C(=O)c2cccc3c(N)ccc(c23)C1=O,3,38,i,+,38*,/,Keap1 Kelch bind=-0.2
COc1ccc(/C=N/N=C2/CC(C)(C)Cc3n[nH]c(=O)cc32)cc1,3,26,-10,16,13*,/,Keap1 Kelch bind=-0.17
O=C(Nc1ccc2nc(-c3ccco3)c(-c3ccco3)nc2c1)NC1CC1,/,1,24*,-24,0,19*,
